In PubChem BioAssay AID1159580 (chemical genetic matrix, 2015):
Among all 5,500 compounds or so, about 2,000 (36%) were called active. Not shown: some 18% with an inconclusive outcome. Cut-off read from the data, not from the text of the source: active = normalized growth mostly below about 0.91 (no sharp cut-off); inconclusive = no clear call, values can overlap the other calls; inactive = mostly above about 0.92. The list shows a part of the results.

Experiment: chemical genetic growth profiling, strain panel (AID 1159580);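 note: tested at 20 µM; growth read once vehicle control cultures reached saturation at 30 °C; 1 = growth at the plate median or of vehicle wells; lower values mean less growth of the strain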
Settings: growth OD

Measured: normalized growth

Cc1cn([C@H]2C[C@H](N=[N+]=[N-])[C@@H](CO)O2)c(=O)[nH]c1=O
inactive: S. cerevisiae deletion strains, locus YJR066W, strain TOR1, hits give low values 0.932 | S. cerevisiae deletion strains, locus YKL009W, strain mrt4, hits give low values 0.995 | S. cerevisiae deletion strains, locus YKL068W, hits give low values 1.01 | S. cerevisiae deletion strains, locus YKL085W, strain MDH1 (second series), hits give low values 1.01 | S. cerevisiae deletion strains, locus YKL085W, strain MDH1, hits give low values 1.01 | S. cerevisiae deletion strains, locus YKL160W, strain elf1, hits give low values 0.975 | S. cerevisiae deletion strains, locus YKL190W, strain CNB1, hits give low values 1.01 | S. cerevisiae deletion strains, locus YKR001C, strain vps1, hits give low values 1.02 | S. cerevisiae deletion strains, locus YKR026C, strain gcn3, hits give low values 0.988 | S. cerevisiae deletion strains, locus YKR091W, strain srl3, hits give low values 0.999 | S. cerevisiae deletion strains, locus YLL001W, strain dnm1, hits give low values 0.978 | S. cerevisiae deletion strains, locus YLL026W, hits give low values 0.996 | S. cerevisiae deletion strains, locus YLL041C, strain sdh2, hits give low values 0.993 | S. cerevisiae deletion strains, locus YLR027C, strain aat2, hits give low values 0.99 | S. cerevisiae deletion strains, locus YLR039C, strain RIC1, hits give low values 0.989 | S. cerevisiae deletion strains, locus YLR058C, strain SHM2, hits give low values 1.01 | S. cerevisiae deletion strains, locus YLR102C, strain apc9, hits give low values 1.01 | S. cerevisiae deletion strains, locus YLR113W, strain HOG1, hits give low values 0.936 | S. cerevisiae deletion strains, locus YLR221C, strain rsa3, hits give low values 1.02 | S. cerevisiae deletion strains, locus YLR258W, strain gsy2, hits give low values 0.97 | S. cerevisiae deletion strains, locus YLR262C, strain YPT6 (second series), hits give low values 0.998 | S. cerevisiae deletion strains, locus YLR262C, strain YPT6, hits give low values 1.01 | S. cerevisiae deletion strains, locus YLR268W, strain sec22, hits give low values 1 | S. cerevisiae deletion strains, locus YLR320W, strain mms22, hits give low values 0.981 | S. cerevisiae deletion strains, locus YLR330W, strain CHS5, hits give low values 1 | S. cerevisiae deletion strains, locus YLR342W, strain FKS1 (second series), hits give low values 0.991 | S. cerevisiae deletion strains, locus YLR342W, strain FKS1, hits give low values 1.01 | S. cerevisiae deletion strains, locus YLR357W, strain rsc2, hits give low values 0.935 | S. cerevisiae deletion strains, locus YLR370C, strain arc18, hits give low values 0.98 | S. cerevisiae deletion strains, locus YLR371W, strain rom2, hits give low values 1.01 | S. cerevisiae deletion strains, locus YLR384C, strain iki3, hits give low values 1 | S. cerevisiae deletion strains, locus YLR418C, strain cdc73, hits give low values 1.04 | S. cerevisiae deletion strains, locus YML016C, strain PPZ1, hits give low values 1 | S. cerevisiae deletion strains, locus YML032C, strain rad52, hits give low values 1.01 | S. cerevisiae deletion strains, locus YML120C, strain ndi1, hits give low values 1.01 | S. cerevisiae deletion strains, locus YML124C, strain tub3, hits give low values 1.01 | S. cerevisiae deletion strains, locus YMR058W, strain fet3, hits give low values 1.02 | S. cerevisiae deletion strains, locus YMR078C, strain ctf18, hits give low values 1 | S. cerevisiae deletion strains, locus YMR125W, strain sto1, hits give low values 0.999 | S. cerevisiae deletion strains, locus YMR129W, hits give low values 0.99 | S. cerevisiae deletion strains, locus YMR205C, strain PFK2, hits give low values 0.975 | S. cerevisiae deletion strains, locus YMR223W, strain ubp8, hits give low values 1 | S. cerevisiae deletion strains, locus YMR231W, strain pep5, hits give low values 1 | S. cerevisiae deletion strains, locus YMR263W, strain SAP30, hits give low values 1.01 | S. cerevisiae deletion strains, locus YMR307W, strain GAS1, hits give low values 1.02 | S. cerevisiae deletion strains, locus YNL067W, strain RPL9B, hits give low values 1.02 | S. cerevisiae deletion strains, locus YNL071W, strain lat1, hits give low values 1.01 | S. cerevisiae deletion strains, locus YNL153C, strain GIM3, hits give low values 1 | S. cerevisiae deletion strains, locus YNL183C, strain NPR1, hits give low values 0.911 | S. cerevisiae deletion strains, locus YNL209W, strain ssb2, hits give low values 0.994 | S. cerevisiae deletion strains, locus YNL233W, strain BNI4, hits give low values 0.991 | S. cerevisiae deletion strains, locus YNL248C, strain rpa49, hits give low values 0.981 | S. cerevisiae deletion strains, locus YNL250W, strain rad50, hits give low values 1.02 | S. cerevisiae deletion strains, locus YNL271C, strain bni1, hits give low values 1.02 | S. cerevisiae deletion strains, locus YNL298W, strain CLA4, hits give low values 1.02 | S. cerevisiae deletion strains, locus YNL307C, strain MCK1, hits give low values 1.01 | S. cerevisiae deletion strains, locus YNL322C, strain KRE1 (second series), hits give low values 0.972 | S. cerevisiae deletion strains, locus YNL322C, strain KRE1, hits give low values 1 | S. cerevisiae deletion strains, locus YNR049C, strain mso1, hits give low values 0.996 | S. cerevisiae deletion strains, locus YNR052C, strain pop2, hits give low values 1.01 | S. cerevisiae deletion strains, locus YOL006C, strain TOP1, hits give low values 1 | S. cerevisiae deletion strains, locus YOL012C, strain htz1 1.05 | S. cerevisiae deletion strains, locus YOL147C, strain pex11, hits give low values 1.01 | S. cerevisiae deletion strains, locus YOR001W, strain rrp6, hits give low values 1.02 | S. cerevisiae deletion strains, locus YOR061W, strain CKA2, hits give low values 1.01 | S. cerevisiae deletion strains, locus YOR069W, strain VPS5, hits give low values 1.01 | S. cerevisiae deletion strains, locus YOR070C, strain gyp1, hits give low values 0.998 | S. cerevisiae deletion strains, locus YOR080W, strain dia2, hits give low values 0.999 | S. cerevisiae deletion strains, locus YOR083W, strain WHI5, hits give low values 0.946 | S. cerevisiae deletion strains, locus YOR106W, strain vam3, hits give low values 0.999 | S. cerevisiae deletion strains, locus YOR136W, strain idh2, hits give low values 1.02 | S. cerevisiae deletion strains, locus YOR144C, strain elg1, hits give low values 1.01 | S. cerevisiae deletion strains, locus YOR184W, strain ser1, hits give low values 1.01 | S. cerevisiae deletion strains, locus YOR231W, strain MKK1, hits give low values 0.982 | S. cerevisiae deletion strains, locus YOR265W, strain rbl2, hits give low values 1.01 | S. cerevisiae deletion strains, locus YOR270C, strain vph1, hits give low values 1.06 | S. cerevisiae deletion strains, locus YOR290C, strain snf2, hits give low values 0.993 | S. cerevisiae deletion strains, locus YOR316C, strain cot1, hits give low values 1.01 | S. cerevisiae deletion strains, locus YPL051W, strain arl3, hits give low values 0.985 | S. cerevisiae deletion strains, locus YPL055C, strain LGE1, hits give low values 1.03 | S. cerevisiae deletion strains, locus YPL078C, strain atp4, hits give low values 0.99 | S. cerevisiae deletion strains, locus YPL106C, strain sse1, hits give low values 0.94 | S. cerevisiae deletion strains, locus YPL240C, strain hsp82, hits give low values 0.994 | S. cerevisiae deletion strains, locus YPL241C, strain CIN2, hits give low values 1 | S. cerevisiae deletion strains, locus YPL256C, strain CLN2, hits give low values 0.942 | S. cerevisiae deletion strains, locus YPR119W, strain clb2, hits give low values 1.01 | S. cerevisiae deletion strains, locus YPR141C, strain kar3, hits give low values 1.01 | S. cerevisiae deletion strains, locus YPR163C, strain tif3, hits give low values 1.01 | S. cerevisiae deletion strains, locus YPR167C, strain met16, hits give low values 1.01 | S. cerevisiae deletion strains, strain wtn01, hits give low values 1.01 | S. cerevisiae strains, strain wild type, hits give low values 1
